Measured values from article PMC4552634, “A New Set of Chemical Starting Points with Plasmodium falciparum Transmission-Blocking Potential for Antimalarial Drug Discovery” (PLoS ONE, 2015).
Hit rate of the full screen: of about 13,000 compounds, about 3,200 (25%) showed an effect of 50% or more. The list shows a part of the results.

System: P. falciparum stage V gametocytes
Design: BacTiter-Glo ATP luminescence viability of purified stage V gametocytes in 384-well plates, per cent inhibition versus DMSO
Details: 48 h, 5 µM; inhibitor

Point of comparison: `Nc1ccc2[nH]cc(C3CCN(CC4CCC(NC(=O)/C=C/c5ccc(Cl)c(Cl)c5)CC4)CC3)c2n1` (stereo not shown) [TCMDC-140064], “% Inhibition” value 97.26%. Against it:
- CCC(=O)N[C@@H]1CN[C@@H](C#Cc2cc3c(Nc4ccc(OCc5cccc(F)c5)c(Cl)c4)ncnc3s2)C1 [TCMDC-135410] — lower, -39.51%
- N#Cc1c(N2CCCCCC2)nc(N)c2c(N)nc3c(c12)CC(=O)N3c1ccc(F)cc1 [TCMDC-123902] — lower, 44.67%
- O=C(Nc1ccc(S(=O)(=O)N2CCCCC2)cc1)c1cc(-c2cc(Cl)ccc2O)n[nH]1 [TCMDC-124905] — lower, -12.68%
- CN1CCC(Oc2ccc(CN3CC[C@H](NC(=O)c4ccc(F)c(F)c4)C3)c3ccccc23)C1 (stereo partly shown) [TCMDC-135278] — lower, 72.64%
- CCCCCN1CCCN(Cc2cccc(NC(=O)c3ccc4ccccc4c3)c2)CC1 [TCMDC-141854] — lower, -83.26%
- Cc1cccc2[nH]cc(C3CCN(CCC4CCN(C(=O)/C=C/c5ccc(Cl)c(Cl)c5)CC4)CC3)c12 [TCMDC-140124] — lower, -19.67%
- Nc1ccc2[nH]cc(C3CCN(CC4CCN(C(=O)/C=C/c5ccc(Cl)c(Cl)c5)CC4)CC3)c2n1 [TCMDC-140061] — higher, 100.1%
- CC(=O)Nc1ccc2[nH]cc(C3CCN(CCC4CCN(C(=O)/C=C/c5ccc(Cl)c(Cl)c5)CC4)CC3)c2n1 [TCMDC-140113] — lower, -31.57%
- CC(=O)Nc1ccc2[nH]cc(C3CCN(CC4CCN(C(=O)/C=C/c5ccc(Cl)c(Cl)c5)CC4)CC3)c2n1 [TCMDC-140112] — lower, -22.97%
- Nc1ccc2[nH]cc(C3CCN(CCC4CCN(C(=O)/C=C/c5ccc(Cl)c(Cl)c5)CC4)CC3)c2n1 [TCMDC-140062] — higher, 107.7%
- CC(Cc1ccc(C(=O)OC(c2ccccc2)c2ccccc2)cc1)NCC(O)c1ccccc1 (stereo not shown) [TCMDC-131546] — lower, 37.45%
- Cc1ccc2nc(-c3cc(-c4cccc(CCN5CCOCC5)c4)cnc3N)[nH]c2c1 [TCMDC-133136] — lower, -33.78%
- Cc1nc2ccc(/C=C/C(=O)NC3CCC(CCN4CCc5ccc(C#N)cc5CC4)CC3)cc2[nH]1 (stereo not shown) [TCMDC-139675] — lower, -3.608%
- Cc1cc(O)cc2c(C3CCN(CC4CCC(NC(=O)/C=C/c5ccccc5Cl)CC4)CC3)c[nH]c12 (stereo not shown) [TCMDC-139924] — lower, -46.01%
- Nc1ccc2[nH]cc(C3CCN(CC4CCC(NC(=O)/C=C/c5ccccc5Cl)CC4)CC3)c2n1 (stereo not shown) [TCMDC-140063] — higher, 106.2%
- CS(=O)(=O)Nc1ccc2[nH]cc(C3CCN(CC4CCC(NC(=O)/C=C/c5ccc(Cl)c(Cl)c5)CC4)CC3)c2n1 (stereo not shown) [TCMDC-140088] — lower, 4.239%
- CNC(=O)c1ccc2[nH]cc(C3CCN(CC4CCC(NC(=O)/C=C/c5ccccc5Cl)CC4)CC3)c2c1 (stereo not shown) [TCMDC-139978] — lower, -4.902%
- CC(=O)Nc1ccc2[nH]cc(C3CCN(CC4CCC(NC(=O)/C=C/c5ccc(Cl)c(Cl)c5)CC4)CC3)c2n1 (stereo not shown) [TCMDC-140114] — lower, 6.04%
- CC(=O)Nc1ccc2[nH]cc(C3CCN(CC4CCC(NC(=O)/C=C/c5ccccc5Cl)CC4)CC3)c2n1 (stereo not shown) [TCMDC-140111] — lower, 60.6%
- CCCCc1cc(NCc2ccncc2)nc(Nc2ccc(OC)cc2)n1 [TCMDC-134010] — lower, -13.59%
- Cc1cccc(NC(=O)c2cnc(N3CCN(c4ccncc4)CC3)c(Cl)c2)c1 [TCMDC-134625] — lower, 39.85%
- CC(C)Nc1cc(C(=O)N[C@@H](Cc2ccccc2)[C@H](O)CNC2CCOCC2)c(F)c(N2CCCCS2(=O)=O)c1 [TCMDC-135541] — lower, -18.96%
- CN(C)CCCOc1cc(NC(=O)Nc2ccc(-c3ccncc3)c3ccccc23)ccc1I [TCMDC-139136] — lower, 21.74%
- CS(=O)(=O)CCCNCc1ccc(-c2cc3c(Nc4ccc(OCc5ccccc5)cc4)ncnc3cn2)o1 [TCMDC-138081] — lower, 11.38%
- CN(Cc1ccc(C#N)cc1)C1CCN(c2cc(NC(=O)c3cccc(F)c3)ccn2)CC1 [TCMDC-134976] — lower, -19.78%
- COc1ccc2nccc([C@@H](O)CN3CCC(NC(=O)Cc4ccc(Br)c5ccccc45)CC3)c2c1 [TCMDC-141168] — lower, -21.28%
- CC1(C)N=C(N)N=C(N)C1c1ccc(Cl)cc1 (stereo not shown) [TCMDC-137610] — lower, 17.18%
- O=C(O[C@@H]1CN[C@H](C#Cc2cc3c(Nc4ccc5c(cnn5Cc5ccccc5)c4)ncnc3s2)C1)N1CCCC1 [TCMDC-135376] — lower, 21.76%
- O=C(Cn1c(SCc2cccc(F)c2F)cc(=O)c2ccccc21)N(CCCn1ccnc1)Cc1ccc(-c2ccc(C(F)(F)F)cc2)cc1 [TCMDC-141467] — lower, 68.26%
- O=C(Cn1c(SCc2cccc(F)c2F)cc(=O)c2ccccc21)N(CCN1CCCCC1)Cc1ccc(-c2ccc(C(F)(F)F)cc2)cc1 [TCMDC-141466] — higher, 112.5%
- CCN(CC)CCCN(Cc1ccc(-c2ccc(C(F)(F)F)cc2)cc1)C(=O)Cn1c(SCc2cccc(F)c2F)cc(=O)c2ccccc21 [TCMDC-141175] — higher, 139.9%
- O=C(Cn1c(CCc2cccc(F)c2F)cc(=O)c2cccnc21)N(CCCn1ccnc1)Cc1ccc(-c2ccc(C(F)(F)F)cc2)cc1 [TCMDC-141469] — lower, 1.607%
- O=C(Cn1c(CCc2cccc(F)c2F)cc(=O)c2ccccc21)N(CCN1CCCCC1)Cc1ccc(-c2ccc(C(F)(F)F)cc2)cc1 [TCMDC-141142] — lower, -28.19%
- O=C(Cn1c(SCc2cccc(F)c2F)cc(=O)c2ccccc21)N(CCn1ccnc1)Cc1ccc(-c2ccc(C(F)(F)F)cc2)cc1 [TCMDC-141468] — lower, 91.6%
- CN(Cc1cccc(F)c1)C1CCN(c2cc(NC(=O)c3ccc(F)cc3)ccn2)CC1 [TCMDC-135018] — lower, 1.836%
- CCCOc1ccccc1-c1nc2[nH]c3c(c2c(=O)[nH]1)CCN(C)C3 [TCMDC-138173] — lower, 5.306%
- COc1cc(C=CC(=O)N2CCC3(CC2)CC(=O)c2ccccc2O3)cc(OC)c1OC [TCMDC-123541] — lower, 7.005%
- N#Cc1ccc(-c2ccc(OCC(O)CN3CCCN(Cc4cccc(O)c4Cl)CC3)cc2)cc1 (stereo not shown) [TCMDC-141431] — lower, -23.75%
- COc1ccc2nccc([C@@H](O)CN3CCC(NCc4nc5ccccc5s4)CC3)c2c1 [TCMDC-140790] — lower, -20.83%
- COc1ccc(NC(=O)Nc2ccc(-c3ccncc3)c(Cl)c2)cc1N1CCN(C)CC1 [TCMDC-139134] — lower, -28.75%
- CN(C)c1ccc(NC2=NC(C)(C)N=C(N)N2)cc1 [TCMDC-124346] — lower, 7.678%
- O=C(Cn1c(SCc2cccc(F)c2F)cc(=O)c2ccccc21)N(CCc1cnc[nH]1)Cc1ccc(-c2ccc(C(F)(F)F)cc2)cc1 [TCMDC-141484] — lower, 44.33%
- Cn1cncc1CCN(Cc1ccc(-c2ccc(C(F)(F)F)cc2)cc1)C(=O)Cn1c(SCc2cccc(F)c2F)cc(=O)c2ccccc21 [TCMDC-141451] — higher, 112.4%
- Cc1ccc(/C=C/C(=O)NC2CCC(N3CCC(c4ccccc4C)CC3)CC2)cc1C (stereo not shown) [TCMDC-133526] — lower, -66.55%
- COc1cc(NC(=O)c2cccs2)c(OC)cc1NC(=O)Nc1cccc(Cl)c1 [TCMDC-123531] — lower, -32.35%
- CCN1C(=O)C(CC(=O)Nc2cccc(Cl)c2)N(Cc2ccc(OC)c(OC)c2)C1=S (stereo not shown) [TCMDC-123795] — lower, 79.41%
- COc1ccc(CN2C(=S)N(Cc3ccccc3)C(=O)C2CC(=O)Nc2ccccc2)cc1OC (stereo not shown) [TCMDC-123874] — lower, 33.25%
- O=C(Cc1ccccn1)Nc1cccc(-c2cccc(-c3nc4ccc(C(F)(F)F)cc4[nH]3)c2)c1 [TCMDC-132177] — lower, -14.6%
- COc1ccc2nccc([C@@H](O)CN3CCC(NCc4ccc5c(c4)OCCO5)CC3)c2c1 [TCMDC-141123] — lower, 9.641%
- COc1ccc2nccc([C@@H](O)CN3CCC(NCc4ccc5cccc(O)c5n4)CC3)c2c1 [TCMDC-140715] — lower, -19.01%
- COc1ccc2nccc([C@@H](O)CN3CCC(NC(=O)/C=C/c4ccnc5ccccc45)CC3)c2c1 [TCMDC-141103] — lower, 15.04%
- COc1ccc2nccc([C@@H](O)CN3CCC(NCc4cc5ccccn5n4)CC3)c2c1 [TCMDC-141025] — lower, 65.1%
- COc1ccc2nccc([C@@H](O)CN3CCC(NC(=O)/C=C/c4ccc5ccccc5n4)CC3)c2c1 [TCMDC-141104] — lower, 76.48%
- COc1ccc2nccc([C@@H](O)CN3CCC(NCc4cc5ccccc5nn4)CC3)c2c1 [TCMDC-140972] — lower, -3.79%
- COc1ccc2nccc([C@@H](O)CN3CCC(NC(=O)/C=C/c4ccc(F)c5ccccc45)CC3)c2c1 [TCMDC-141105] — lower, -9.775%
- COc1ccc2nccc([C@@H](O)CN3CCC(NCC4COc5ccccc5O4)CC3)c2c1 (stereo partly shown) [TCMDC-140733] — lower, 86.29%
- COc1ccc2nccc([C@@H](O)CN3CCC(NCC(O)Cc4ccccc4)CC3)c2c1 (stereo partly shown) [TCMDC-140702] — lower, 11.24%
- Nc1ncc(-c2cccc(OCc3ccccc3)c2)cc1-c1nnc2ccc(Cl)nn12 [TCMDC-134853] — lower, -7.115%
- COC(=O)c1ccc(N2CCN(CCCCNC(=O)c3ccc(NC(=O)c4ccc(Cl)cc4)cc3)CC2)c(OC)c1 [TCMDC-138526] — lower, 7.636%
- O=C(Nc1ccc(Cl)cc1)Nc1cccc(-c2cccc(-c3nc4ccccc4[nH]3)c2)c1 [TCMDC-133178] — lower, -4.164%
